From PubChem
HP1b chromo inh: inhibitors of HP1-beta chromodomain binding to methylated histone tails; P83916; AlphaScreen HP1-beta / biotin-H3K9me3 peptide binding; Potency, µM (doses to about 114 µM), usual class: inhibitors; 390,000 compounds, 0.56% hits; AID 540317; further: nearly all actives have a fitted effect of over 70% in size
Target sequence (P83916 whole entry, looked up): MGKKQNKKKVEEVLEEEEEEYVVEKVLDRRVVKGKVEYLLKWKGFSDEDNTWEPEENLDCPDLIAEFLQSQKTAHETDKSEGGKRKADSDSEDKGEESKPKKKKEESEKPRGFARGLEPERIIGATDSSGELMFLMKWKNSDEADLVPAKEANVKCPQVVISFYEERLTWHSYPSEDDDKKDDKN
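HP1-beta protein (50 nM final) preincubated 30 min at room temperature with biotinylated H3(1-18)K9me3 peptide (50 nM) in PBS pH 7.4, 0.01% Tween-20, then compound added for 30 min. AlphaScreen streptavidin donor/nickel chelate acceptor beads (10 ug/mL final), 30 min dark, luminescence read.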
BAZ2B inh: BAZ2B (human) inhibition. 360,000 compounds, 4.4% hits. Potency, µM (doses to about 114 µM), hits mostly inhibitors. Q9UIF8. AlphaScreen BAZ2B-H3K14Ac peptide displacement; further: nearly all actives have a fitted effect of over 60% in size
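AlphaScreen luminescence quantifies BAZ2B engagement of H3K14Ac peptide; the protein and biotinylated peptide are both at 50 nM final, buffer PBS pH 7.4 with 0.01% Tween-20, all steps at room temperature.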
G9a inh: blocks human histone lysine methyltransferase G9a | Q96KQ7 | G9a H3K9 monomethylation, AlphaScreen, 2 h | Potency, µM (top dose mostly 102 µM), usual class: inhibitors | 350,000 compounds, 8.8% hits | AID 504332; further: nearly all actives have a fitted effect of over 75% in size
Target sequence (Q96KQ7 913-1193 limits assumed): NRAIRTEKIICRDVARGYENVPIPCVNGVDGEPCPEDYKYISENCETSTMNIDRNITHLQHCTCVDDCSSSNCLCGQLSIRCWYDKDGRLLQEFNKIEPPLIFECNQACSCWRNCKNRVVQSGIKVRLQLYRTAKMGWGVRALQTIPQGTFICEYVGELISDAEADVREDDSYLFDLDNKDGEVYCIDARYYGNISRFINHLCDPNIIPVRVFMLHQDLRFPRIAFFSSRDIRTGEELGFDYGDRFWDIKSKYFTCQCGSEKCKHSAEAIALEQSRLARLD
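Methyltransferase reactions run at room temperature for 2 h (20 nM enzyme, 500 nM biotin-H3K9 peptide, 20 uM SAM) after a 15 min compound preincubation; product detected by AlphaScreen beads and anti-H3K9me1 antibody.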
Sfp PPTase inh: Sfp phosphopantetheinyl transferase inhibition; Q9F4F7; Biochemical Sfp PPTase activity, qHTS; Potency, µM, usual class: inhibitors; 310,000 compounds, 3.5% hits;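 further: the enzyme is Sfp with the accession as filed and its product quenches rhodamine fluorescence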
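Sfp 15 nM + cpd, 15 min RT; start w/ rhodamine-CoA 5 uM, BHQ-2-YbbR 12.5 uM (final); 50 mM Hepes pH 7.6, 10 mM MgCl2, 0.01% NP-40, 0.01% BSA; read 525/598 nm at 0 and 30 min.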
JMJD2A Tudor: JMJD2A Tudor domain (human) inhibition. 390,000 compounds, 4.4% hits. AlphaScreen JMJD2A-Tudor / H3K4me3 peptide binding. O75164. Potency, µM (highest dose often 114 µM), actives largely listed as inhibitors; further: nearly all actives have a fitted effect of over 50% in size
Hits are given with their value; 0 = inactive; ? = inconclusive; - = not tested or not shown; [ ] = another dose, or the depositor's remark. Hits are enriched below; roughly 12% of the tested compounds scored in any of these assays. The call rests on the fitted dose curve; in most records, active means well fitted curve in the direction sought with a large enough effect; inconclusive means small, poorly fitted or top-dose-only effect, or another doubt; inactive means no such curve, though single readings can be large; an effect the other way counts as inactive or inconclusive.

SMILES | HP1b chromo inh | BAZ2B inh | G9a inh | Sfp PPTase inh | JMJD2A Tudor
O=c1c(-c2c(O)cc(O)c3c(=O)cc(-c4ccc(O)cc4)oc23)c(-c2ccc(O)cc2)oc2cc(O)cc(O)c12 | 0 | 28µM | ? | ? | 50µM
CC1(C)CC2CC(C)(CN2Cc2c(O)ccc3ccccc23)C1 (stereo not drawn) | 0 | 0 | 10µM | 0 | 0
COC(=O)c1ccc(C(=O)OC)c(NC(=O)/C=C/C(=O)O)c1 | 0 | 0 | ? | 40µM | 0
COc1ccc(CN(Cc2cccnc2)S(=O)(=O)c2ccc(-n3cnnn3)c(C)c2)cc1OC | 0 | 0 | 16µM | 0 | 0
O=C1CN(C(=O)COC(=O)/C=C/c2ccc(OC(F)F)cc2)c2ccccc2N1 | 0 | 0 | 0 | 0 | 0
CC(NS(=O)(=O)c1ccc(NC(=O)N2CCCCC2)cc1)c1ccccc1 (stereo not drawn) | 0 | 0 | 0 | 0 | 0
COC(=O)c1ccc(NC(=O)C2CCN(C(=O)c3ccc(F)cc3)CC2)cc1 | 0 | 0 | 0 | - | 0
O=C1CC(C(=O)N2CCN(c3ccccc3Cl)CC2)CN1Cc1ccccc1 (stereo not drawn) | 0 | 0 | 0[12.7 µM] | - | 0
Cn1c(=O)oc2cc(S(=O)(=O)N3CCC(C(=O)Nc4ccc(F)c(Cl)c4)CC3)ccc21 | 0 | 0 | 0 | - | 0
O=C(Cc1ccccc1)NCc1n[nH]c(=S)n1-c1ccccc1 | ? | 0 | ? | 0 | 0[11.4 µM]
Cc1nc2c(=O)n(-c3ccc(F)cc3F)nc(C)c2s1 | 0 | 0 | 0 | 0 | 0
Cc1ccccc1C(=O)NC1CCCN(Cc2ccccc2F)C1 (stereo not drawn) | 0 | 0 | 0 | 0 | 0
O=C(c1ccncc1)N(Cc1ccccc1)Cc1nc2ccccc2c(=O)[nH]1 | 0 | 0 | 0[12.7 µM] | 0 | 0
CCN(CC)c1ccc(/C=C2\C(=O)N(c3nnc(C)c(=O)[nH]3)N=C2C)cc1 | 0 | 8.9µM | 50µM | 10µM | 20µM
O=C(CSc1nc2ccccc2[nH]1)c1ccccc1F | 0 | 0 | 0 | 0 | 0
Cc1ccc2[nH]c3c(=O)n(CC(=O)N4CCCCC4)ncc3c2c1 | 0 | 0 | 0 | - | 0
CCOC(=O)c1c(C)[nH]c(C(=O)Cn2c(=O)oc3ccccc32)c1C | 0 | 0 | 0[12.7 µM] | 0 | 0
O=C(CSc1ncccn1)N/N=C/c1cccc(OC2CSC2)c1 | 0 | ? | 0 | 0 | 0
Cc1ccc(C(=O)NCC(=O)OCC(=O)NCCc2ccccc2)s1 | 0 | ? | 0 | 0 | 50µM
C=C(C)Cn1c(SCC(=O)N/N=C/c2cccc(O)c2)nc2ccccc2c1=O | 0 | 0 | 0 | 0 | 0
CCOc1ccccc1NC(=O)C1=C(C)Nc2ncnn2C1c1ccco1 (stereo not drawn) | 0 | 0 | 0 | - | 0
CC(=O)Nc1ccc(NC(=O)c2ccc(NS(=O)(=O)c3cc(C(C)(C)C)cc(C)c3C)cc2)cc1 | 0 | 0 | 0 | 0 | 0
CC1CN(CCCCSc2ccc(Cl)cc2)CC(C)O1 (stereo not drawn) | ? | ? | 22µM | 0 | 18µM
CCOC(=O)c1c(NC(=S)Nc2ccccc2)sc2c1CC(C)(C)SC2 | 0 | ? | 39.8µM | 0 | 0
Clc1ccc(/C=N/c2c(-c3ccc(Cl)cc3)nc3n2CCS3)cc1 | 0 | ? | 35µM | 0 | ?
SMILES | HP1b chromo inh | BAZ2B inh | G9a inh | Sfp PPTase inh | JMJD2A Tudor
CCc1ccc2oc(-c3ccc(OC)cc3)cc(=Nc3c(C)n(C)n(-c4ccccc4)c3=O)c2c1 | ? | 39.8µM | 25.1µM | 79.4µM | ?
O=S1(=O)CC=C(CSC(=S)NC2CCS(=O)(=O)C2)C1 (stereo not drawn) | 0 | 0 | 44.7µM | ? | 0
COc1ccccc1NC(=O)c1sc2nc3c(cc2c1N)CN(Cc1ccccc1)CC3 | 0 | 0 | ? | - | 0
Cc1ccc(C(=O)c2c3ccc([N+](=O)[O-])cc3[n+]([O-])n2CCC(N)=O)cc1 | 0 | ? | 50.1µM | 0 | 0
Nc1ccc(O)c(C(=O)O)c1 | - | - | 3.2µM | 45µM | -
Nc1cccnc1-n1nc(C(F)(F)F)cc1C(F)(F)F | 0 | 0 | 0 | 0 | 0
Cc1ccc(OCCC(=O)N2CCN(c3ccc(O)cc3)CC2)cc1 | 0 | 0 | 11.2µM | 56.2µM | 14.1µM
COc1ccc(-n2c(Cc3cc(=O)[nH]c(=O)[nH]3)nnc2SCC(=O)N2CCC(C)CC2)cc1 | 0 | 0 | ? | 0 | 0
COc1ccc(C2(C)NC(=O)N(CC(=O)Nc3ccc4[nH]c(=O)[nH]c4c3)C2=O)cc1 (stereo not drawn) | 0 | 0 | 0 | - | 0
COc1ccc(C(C)NC(=O)C2CCCO2)cc1OC (stereo not drawn) | 0 | 0 | 0[12.7 µM] | 0 | 0
COc1ccc(C2C(C(=O)c3cccs3)=C(O)C(=O)N2CCN2CCOCC2)c(OC)c1 (stereo not drawn) | 0 | 0 | 50µM | 0 | 0
CCc1ccc(C(=O)NNC(=O)c2cccc(S(=O)(=O)N3CCN(C)CC3)c2)cc1 | 0 | 0 | 56µM | - | 0
O=C(Nc1cccc([N+](=O)[O-])c1)Nc1ccc2c(c1)CCC2 | 0 | 0 | 0 | 0 | 0
CC(=O)C(Sc1ccc2nnc(-c3ccc(F)cc3)n2n1)C(C)=O | 0 | ? | 18µM | 0 | ?
OC(CNc1ccccc1)COc1ccc(OCC(O)CNc2ccccc2)cc1 (stereo not drawn) | 0 | 50µM | ? | 0 | 50µM
COc1ccccc1/C=C1\SC(=O)N(CCC(=O)N2CCCCC2CCO)C1=O (stereo not drawn) | 0 | ? | - | 0 | ?
Cc1nc2sc3c(c2c(=O)o1)CC(C)(C)OC3 | 0 | 0 | 0[12.7 µM] | 0 | 0
CCC(CC)N1CCN(C(=O)c2cccc(Cl)c2)CC1 | ? | 56µM | 7.9µM | 0 | 20µM
Cc1ccc(S(=O)(=O)/C(C#N)=C/c2c(N3CCN(C)CC3)nc3c(C)cccn3c2=O)cc1 | 0 | ? | 45µM | 0 | ?
Cc1ccc(S(=O)(=O)NCC(=O)N(CC(=O)NCC2CCCO2)Cc2ccccc2)cc1 (stereo not drawn) | 0 | 0 | 0[2.33 µM] | 0 | 0
Cc1ccc(NC(=O)c2cncc(Br)c2)cc1S(=O)(=O)N(C)C | ? | 0 | 0 | 0 | 13µM
O=C(O)c1cc(NC(=S)NC(=O)C(c2ccccc2)c2ccccc2)ccc1Cl | 0 | 0 | ? | 0 | 0
COc1ccc2sc(N(CCCN(C)C)C(=O)c3ccc(S(=O)(=O)N4CCCc5ccccc54)cc3)nc2c1 | ? | 28µM | 40µM | - | 20µM
CSc1nc2c(c(=O)[nH]c(=O)n2C)n1C/C=C(\C)Cl | 0 | 0 | 40µM | 0 | 0
COc1ccc(C(=O)NCc2ccc(C(=O)NCC(OC)OC)cc2)cc1OC | 0 | 0 | 0 | 0 | 0
SMILES | HP1b chromo inh | BAZ2B inh | G9a inh | Sfp PPTase inh | JMJD2A Tudor
Cc1nnc(NC(=O)CSc2nnc(-c3ccccc3)n2C)s1 | 0 | 0 | 0 | 0 | 0
O=C(c1ccc2c3c(cccc13)CC2)C1CCCN(Cc2ccncc2)C1 (stereo not drawn) | 0 | ? | ? | 0 | 56µM
CN1C(=O)c2ccccc2C(C(=O)O)C1c1cn(C)c2ccccc12 (stereo not drawn) | ? | 0 | 0 | 0 | 44.7µM
COc1ccc2nc(N3CCC(O)CC3)c(C#N)cc2c1 | 0 | 0 | 0 | 0 | 0
O=c1c2cc(N3CCOCC3)ccc2[nH]c(=S)n1CCc1ccccc1 | 0 | 0 | 0 | 0 | 0
C=CCNc1nc(N)c([N+](=O)[O-])c(NCCO)n1 | 0 | 0 | 0 | 0 | 0
C[C@@H]1COC(=O)[C@H](CC(=O)OC(C)(C)C)C/C=C\C[C@@H](CC(=O)NCCO)C(=O)N1 | 0 | - | - | - | 0
Cc1ccc(S(=O)(=O)N(C(=O)c2ccncc2)c2ccc(OC(=O)c3ccncc3)cc2)cc1 | 0 | 0 | ? | 0 | 0
COC(=O)c1[nH]c2cccc(OC)c2c1NC(=O)CN1CCN(c2cccc(OC)c2)C(C)C1 (stereo not drawn) | 0 | ? | ? | ? | 0
